High-throughput results from PubChem.
An excerpt weighted towards active compounds, which were near 27% of everything screened.
CYP2C9 act: human CYP2C9 activators, primary screen, biochemical, luminescence | Cytochrome P450 2C9 (Homo sapiens), P11712 | activation factor at 5 µM | AID 1024, 2008 | recombinant CYP2C9, luciferin-H conversion; hits give high values; factor 1 = untreated enzyme, 0 = blocked | actives 1.4% (n = 96,000);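 active = activation factor of 2 or more for CYP2C9 at a 5 µM dose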;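 note: 0 = sulfaphenazole-blocked wells and 1 = vehicle-only wells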
Target sequence (P11712 whole entry, looked up): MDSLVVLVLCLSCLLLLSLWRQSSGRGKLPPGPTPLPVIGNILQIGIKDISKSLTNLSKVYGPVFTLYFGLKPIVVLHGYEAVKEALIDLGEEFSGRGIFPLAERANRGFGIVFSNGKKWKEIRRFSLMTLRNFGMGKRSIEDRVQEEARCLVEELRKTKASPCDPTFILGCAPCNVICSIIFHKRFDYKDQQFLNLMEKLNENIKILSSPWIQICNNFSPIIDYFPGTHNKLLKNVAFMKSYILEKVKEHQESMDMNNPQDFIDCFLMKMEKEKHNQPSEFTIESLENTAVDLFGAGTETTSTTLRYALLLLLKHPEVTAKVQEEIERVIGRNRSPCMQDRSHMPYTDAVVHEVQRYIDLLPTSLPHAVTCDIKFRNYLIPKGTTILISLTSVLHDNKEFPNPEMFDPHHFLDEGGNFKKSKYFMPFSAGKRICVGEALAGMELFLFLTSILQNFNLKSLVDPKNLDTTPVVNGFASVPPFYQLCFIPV
Cav3 T inh: Cav3.2 calcium influx blockers – cell-based, Fluo-4 calcium fluorescence, FDSS, MLSMR library, primary screen; Voltage-dependent T-type calcium channel subunit alpha-1H (Homo sapiens), O95180; Cav3.2-expressing cells; hits give low values; B-score at 10 µM; actives 4% (n = 100,000);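 active = single-dose well whose peak fluorescence ratio is a statistical outlier from its plate by either plate-standardised score or position-corrected B-score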
CYP2C19 activ: human CYP2C19 activators, primary screen, biochemical, luminescence; Cytochrome P450 2C19 (Homo sapiens), P33261; recombinant CYP2C19, luciferin-H EGE luminescence; hits give high values; 0 = fully inhibited enzyme, 1 = untreated enzyme; activation factor at 5 µM; 96,000 tested, under 10 active; AID 1025, 2008;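 active = activation factor of at least 2 at 5 µM in the primary screen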;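 note: 0 = wells with 2.5 mM tranylcypromine and 1 = vehicle-only wells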
CYP2C19 inhib: blockers of cytochrome P450 2C19 activity – biochemical, luminescence, ADME assay, primary screen | inhibition, % at 5 µM | actives 21% (n = 96,000) | AID 778, 2007 | CYP2C19 Supersomes, luciferin-H EGE luminescence, 30 min | P33261;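 active = CYP2C19 inhibition above a set limit at 5 µM in the primary screen, cut at about 50% in these data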;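 note: plate controls were negative control wells for no effect and 2.5 mM tranylcypromine positive control for full effect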
CYP2C9 inh: blockers of cytochrome P450 2C9 activity – biochemical, luminescence, ADME assay, primary screen | P11712 | CYP2C9 Supersomes, luciferin-H conversion | inhibition, % at 5 µM | actives 20% (n = 96,000) | AID 777, 2007;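 active = blocking of liver enzyme CYP2C9 beyond about 50% at 5 µM, limit read from the data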
Active calls of the source: *.

What do the screens show for `COc1cccc(C2CC(=O)N3CN(c4cccc(Cl)c4C)CSC3=C2C#N)c1OC` (stereo unspecified)?
CYP2C9 act: 0; Cav3 T inh: -2.1; CYP2C19 activ: 0.9; CYP2C19 inhib: 8; CYP2C9 inh: 97*

What do the screens show for `Cc1cccc(C(=O)N2CCN(c3ccc([N+](=O)[O-])c(NCc4ccco4)c3)CC2)c1`?
CYP2C9 act: 0.2; Cav3 T inh: -1.9; CYP2C19 activ: 0.2; CYP2C19 inhib: 78*; CYP2C9 inh: 78*

Results for COc1ccc(S(=O)(=O)Nc2ccccc2C(=O)NCc2ccco2)cc1Br ?
CYP2C9 act: 0.5; Cav3 T inh: -3.8*; CYP2C19 activ: 0.7; CYP2C19 inhib: 34; CYP2C9 inh: 51*

Results for O=C(c1cccc(Cl)c1)N1CCN(Cc2ccccc2F)CC1 ?
CYP2C9 act: 0.2; Cav3 T inh: 0.13; CYP2C19 activ: 0; CYP2C19 inhib: 97*; CYP2C9 inh: 79*

What do the screens show for `Cc1ccccc1S(=O)(=O)Cc1ccc(C(=O)N2CCN(c3ncccn3)CC2)o1`?
CYP2C9 act: 0.2; Cav3 T inh: 0.93; CYP2C19 activ: 0.1; CYP2C19 inhib: 92*; CYP2C9 inh: 84*

Results for CC(Oc1ccc(Cl)cc1)C(=O)NCCCn1ccnc1 (stereo unspecified) ?
CYP2C9 act: 0.1; Cav3 T inh: 0.32; CYP2C19 activ: 0; CYP2C19 inhib: 100*; CYP2C9 inh: 89*

Results for CC(C)(C(=O)c1cccnc1)c1cccnc1 ?
Cav3 T inh: 0.89

Results for Cc1cc(NC(=O)c2c(-c3ccccc3Cl)noc2C)no1 ?
CYP2C9 act: 0.7; Cav3 T inh: -0.59; CYP2C19 activ: 0.8; CYP2C19 inhib: 15; CYP2C9 inh: 31

How did CCOC(=O)c1ccccc1NC(=O)c1ccc(NS(C)(=O)=O)cc1 do in these assays?
CYP2C9 act: 0.6; Cav3 T inh: -0.44; CYP2C19 activ: 0.6; CYP2C19 inhib: 40; CYP2C9 inh: 36

What do the screens show for `Cn1cccc1C(=O)N1CCN(c2cccc(C(F)(F)F)c2)CC1`?
CYP2C9 act: 0.8; Cav3 T inh: -0.84; CYP2C19 activ: 0.2; CYP2C19 inhib: 76*; CYP2C9 inh: 22

How did O=[N+]([O-])c1ccc(O)c(-c2nn[nH]n2)c1 do in these assays?
CYP2C9 act: 0.2; Cav3 T inh: -0.15; CYP2C19 activ: 0.3; CYP2C19 inhib: 70*; CYP2C9 inh: 83*

What do the screens show for `COc1ccc(NC(=O)CNS(=O)(=O)c2cccc3nonc23)c(OC)c1`?
CYP2C9 act: 0.3; CYP2C19 activ: 0.3; CYP2C19 inhib: 72*; CYP2C9 inh: 74*

Results for CCC(=O)Nc1nnc(-c2ccco2)o1 ?
CYP2C9 act: 1; Cav3 T inh: 0.74; CYP2C19 activ: 1.1; CYP2C19 inhib: -8; CYP2C9 inh: -5

Results for COc1ccccc1NC(=O)C1=C(C)NC(=O)NC1c1ccccc1F (stereo unspecified) ?
CYP2C9 act: 1.6; Cav3 T inh: 0.66; CYP2C19 activ: 1.1; CYP2C19 inhib: -7; CYP2C9 inh: -60

How did COc1ccc(CC(=O)Nc2cccc(-c3nnc(-c4cccc(C)c4)o3)c2)cc1OC do in these assays?
CYP2C9 act: 0.1; Cav3 T inh: -5.5; CYP2C19 activ: 0; CYP2C19 inhib: 98*; CYP2C9 inh: 88*

How did COC(=O)c1c(C)[nH]c(C(C)=O)c1C do in these assays?
CYP2C9 act: 0.5; CYP2C19 activ: 0.6; CYP2C19 inhib: 44; CYP2C9 inh: 55*

Results for O=C(Nc1c2ccccc2nc2ccccc12)C(Cl)(Cl)Cl ?
CYP2C9 act: 0.8; Cav3 T inh: 0.26; CYP2C19 activ: 0.9; CYP2C19 inhib: 10; CYP2C9 inh: 23

What do the screens show for `CCN(CC)CCCN1C(=O)C(O)=C(C(=O)c2ccco2)C1c1cc(OC)ccc1OC` (stereo unspecified)?
CYP2C9 act: 1.2; CYP2C19 activ: 1.2; CYP2C19 inhib: -24; CYP2C9 inh: -16

How did Cc1cc(OC(C)C)c2c(-c3ccccc3)cc(=O)oc2c1 do in these assays?
CYP2C9 act: 0.2; Cav3 T inh: 0.026; CYP2C19 activ: 0.6; CYP2C19 inhib: 43; CYP2C9 inh: 80*

Results for COP1(=O)C=C[C@H](N(Cc2ccccc2)S(=O)(=O)c2ccccc2[N+](=O)[O-])[C@@H](C)O1 (stereo partly specified) ?
Cav3 T inh: 0.42

How did c1csc(-c2nn3c(-c4ccncc4)nnc3s2)c1 do in these assays?
CYP2C9 act: 0.7; CYP2C19 activ: 0.6; CYP2C19 inhib: 36; CYP2C9 inh: 32

What do the screens show for `CN(c1nc(-c2ccccc2)cs1)C1CCS(=O)(=O)C1` (stereo unspecified)?
CYP2C9 act: 0.8; Cav3 T inh: 0.11; CYP2C19 activ: 0.4; CYP2C19 inhib: 58*; CYP2C9 inh: 18

How did Cc1ccc(OC(=O)c2oc3ccc(F)cc3c2C)c(C)c1 do in these assays?
CYP2C9 act: 1; Cav3 T inh: 0.32; CYP2C19 activ: 0.7; CYP2C19 inhib: 30; CYP2C9 inh: 0

How did CCOc1cccc(-c2nnc3sc(COc4ccc(C)cc4)nn23)c1 do in these assays?
CYP2C9 act: 0.4; Cav3 T inh: -0.22; CYP2C19 activ: 0.5; CYP2C19 inhib: 54*; CYP2C9 inh: 64*

What do the screens show for `O=C(CN(Cc1cccs1)C(=O)CN1C(=O)COc2ccccc21)NCc1ccco1`?
CYP2C9 act: 0.9; Cav3 T inh: -0.14; CYP2C19 activ: 0.9; CYP2C19 inhib: 12; CYP2C9 inh: 13

Results for COc1ccccc1N1C(=O)CCC1(C#N)c1ccc(Br)cc1 (stereo unspecified) ?
CYP2C9 act: 0.3; Cav3 T inh: -0.55; CYP2C19 activ: 0.4; CYP2C19 inhib: 59*; CYP2C9 inh: 69*

What do the screens show for `O=C(CCC(=O)N(c1cccc(F)c1)C(C(=O)NC1CCCC1)c1ccncc1)Nc1cccnc1` (stereo unspecified)?
Cav3 T inh: 0.14

Results for CC(C)COP(=O)(c1ccc(N(C)C)cc1)C(O)c1ccncc1 (stereo unspecified) ?
CYP2C9 act: 0.4; Cav3 T inh: 0.82; CYP2C19 activ: 0.3; CYP2C19 inhib: 72*; CYP2C9 inh: 58*

How did Cn1c(Oc2ccccc2)c(C=O)c2ccccc21 do in these assays?
CYP2C9 act: 1.6; Cav3 T inh: -0.24; CYP2C19 activ: 0.5; CYP2C19 inhib: 47; CYP2C9 inh: -59

How did COc1ccccc1CC(NC(C)=O)C(=O)N1CCN(C(=O)Nc2ccccc2Cl)CC1 (stereo unspecified) do in these assays?
CYP2C9 act: 1.2; Cav3 T inh: -1.2; CYP2C19 activ: 1.1; CYP2C19 inhib: -5; CYP2C9 inh: -17

How did O=C(c1noc2c1CCCC2)N1CCCCC1 do in these assays?
CYP2C9 act: 0.9; Cav3 T inh: 0.39; CYP2C19 activ: 0.8; CYP2C19 inhib: 20; CYP2C9 inh: 9

How did CCc1nnc(SCC(=O)Nc2ccc(C(C)=O)cc2)nc1CC do in these assays?
CYP2C9 act: 0.6; Cav3 T inh: 0.36; CYP2C19 activ: 0.3; CYP2C19 inhib: 74*; CYP2C9 inh: 40
